Measurements published in PubChem BioAssay (Tox21).
Results filed as inconclusive are left out. Entries that show only a call come without a potency. Some structures have more than one record in an assay (separate samples or runs), and their calls can disagree. Active and inactive are the calls of the source. Unless noted, calls come from the whole dose curve; as a rule, active = well fitted curve in the direction sought with a large enough effect in the repeat runs; inconclusive = weak or mixed curves; inactive = no such curve, though single readings can be large; an effect the other way counts as inactive or inconclusive.

Assays:
[1] = qHTS assay to test for compound auto fluorescence at 535 nm (green) in HEK293 cells (AID 720680)
[2] = qHTS assay to test for compound auto fluorescence at 460 nm (blue) in HEK293 cell free culture (AID 720681)
How it was run: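 Compounds were added to cell-free DMEM with 10% FBS and fluorescence read directly. The blue channel used 405 nm excitation and 460 nm emission, with triamterene as the reference fluorophore.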

[3] = qHTS assay to test for compound auto fluorescence at 535 nm (green) in HEK293 cell free culture (AID 720682)
How it was run: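 Steps: dispense DMEM/10% FBS into empty wells; pin in compound or DMSO; measure fluorescence at 485/535 nm. Values are fluorescein equivalents.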

[4] = qHTS assay to test for compound auto fluorescence at 590 nm (red) in HEK293 cell free culture (AID 720683)
How it was run: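 Cell-free wells of DMEM with 10% FBS received compound, and intrinsic fluorescence was read at excitation/emission 540/590 nm. Values expressed as equivalence to Rose Bengal sodium.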

[5] = qHTS assay to test for compound auto fluorescence at 590 nm (red) in HepG2 cell free culture (AID 720684)
How it was run: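 Rose Bengal sodium served as the reference for red signal. Test compounds were dispensed into serum-containing MEM (10% FBS) without cells, and plates were read at 540/590 nm.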

[6] = qHTS assay to test for compound auto fluorescence at 460 nm (blue) in HepG2 cell free culture (AID 720685)
How it was run: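 Cell-free plates of MEM plus 10% FBS received 23 nL compound or DMSO vehicle; blue-channel (405/460 nm) intensity scored against triamterene as reference fluorophore.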

[7] = qHTS assay to test for compound auto fluorescence at 535 nm (green) in HepG2 cell free culture (AID 720686)
[8] = qHTS assay to test for compound auto fluorescence at 460 nm (blue) in HepG2 cells (AID 720687)
How it was run: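 HepG2 cells in MEM with 10% FBS, attached overnight at 37 C, were exposed to compound or DMSO for 1 hr at 37 C, 5% CO2. Blue fluorescence was read at 405/460 nm, with triamterene as reference fluorophore.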

[9] = qHTS assay to identify small molecule antagonists of the glucocorticoid receptor (GR) signaling pathway - cell viability counter screen (AID 720693); note: nearly all actives have a fitted effect of over 55% in size
[10] = qHTS assay for identifying genotoxic compounds that show differential cytotoxicity against isogenic chicken DT40 cell lines with known DNA damage response pathways - wild type cell line (AID 743012); note: nearly all actives have a fitted effect of over 60% in size
How it was run: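 Cytotoxicity in repair-proficient parental chicken DT40 cells serves as the comparator for Rad54/Ku70- and Rev3-deficient lines. Cells were exposed to compounds for 40 h at 37 C/5% CO2, and ATP-based luminescence (CellTiter-Glo) measured viability.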

[11] = qHTS assay for identifying genotoxic compounds that show differential cytotoxicity against isogenic chicken DT40 cell lines with known DNA damage response pathways - Rev3 mutant cell line (AID 743014); note: nearly all actives have a fitted effect of over 55% in size; note: potency is the fitted concentration of half-maximal effect
[12] = qHTS assay for identifying genotoxic compounds that show differential cytotoxicity against isogenic chicken DT40 cell lines with known DNA damage response pathways - Rad54/Ku70 mutant cell line (AID 743015); note: nearly all actives have a fitted effect of over 60% in size
[13] = qHTS assay to identify small molecule antagonists of the androgen receptor (AR) signaling pathway - cell viability counter screen (AID 743033; note: nearly all actives have a fitted effect of over 45% in size)
[14] = qHTS assay to identify small molecule antagonists of the androgen receptor (AR) signaling pathway using the MDA cell line - cell viability counter screen (AID 743041; note: nearly all actives have a fitted effect of over 45% in size)
How it was run: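 Cytotoxicity counter screen: MDA-kb2 AR-luc cells, compound + R1881, 16 h, 37C, 0% CO2; CellTiter-Fluor added at 15.5 h, fluorescence read after 30 min.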

[15] = molecular target: Glucocorticoid receptor (Homo sapiens) (UniProt P04150); assay: qHTS assay to identify small molecule agonists of the glucocorticoid receptor (GR) signaling pathway (AID 720691; active = well fitted activation curve with a large enough effect in the signal ratio in the repeat runs, not every such curve was filed as active; the % refers to the signal ratio)
How it was run: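 Steps: seed GR-bla HeLa cells, incubate 4 h at 37 C/5% CO2; pin-transfer DMSO-dissolved compounds; incubate 18 h at 37 C; add LiveBLAzer B/G FRET substrate; after 2 h at room temperature, measure fluorescence.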

[16] = molecular target: Glucocorticoid receptor (Homo sapiens) (UniProt P04150); assay: qHTS assay to identify small molecule antagonists of the glucocorticoid receptor (GR) signaling pathway (AID 720692; active = well fitted inhibition curve with a large enough effect in the signal ratio in the repeat runs, not every such curve was filed as active; the % refers to the signal ratio)
How it was run: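 Antagonism was scored as loss of dexamethasone-driven (5 nM final) reporter signal in HeLa cells bearing a glucocorticoid response element–beta-lactamase construct, after 18 h compound exposure at 37 C and 2 h FRET substrate loading.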

[17] = molecular target: Androgen receptor (Homo sapiens) (UniProt P10275); assay: qHTS assay to identify small molecule agonists of the androgen receptor (AR) signaling pathway (AID 743036; active = well fitted activation curve with a large enough effect in the signal ratio in the repeat runs, with a control signal flat, not every such curve was filed as active; the % refers to the signal ratio)
How it was run: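 Reporter line: GeneBLAzer AR-UAS-bla-GripTite (HEK293). Steps: plate cells, 4 h rest, add compounds, 16 h at 37C, add LiveBLAzer B/G substrate, 2 h at RT, read fluorescence.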

[18] = molecular target: Androgen receptor (Homo sapiens) (UniProt P10275); assay: qHTS assay to identify small molecule agonists of the androgen receptor (AR) signaling pathway using the MDA cell line (AID 743040; note: nearly all actives have a fitted effect of over 20% in size)
How it was run: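 Luciferase read-out, ONE-Glo, 30 min RT. Cells: MDA-kb2 AR-luc, MMTV promoter with AR and GR response elements. Compound exposure 16 h, 37C, 0% CO2, after 5 h pre-incubation. qHTS agonist mode.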

[19] = molecular target: Androgen receptor (Homo sapiens) (UniProt P10275); assay: qHTS assay to identify small molecule antagonists of the androgen receptor (AR) signaling pathway using the MDA cell line (AID 743042; note: nearly all actives have a fitted effect of over 55% in size)
How it was run: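 MDA-kb2 breast carcinoma cells carrying MMTV-luciferase (AR/GR responsive) were co-treated with compounds and the agonist R1881 for 16 h at 37C. Inhibition read as ONE-Glo luminescence; CellTiter-Fluor fluorescence measured in parallel for cytotoxicity.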

Chain of Androgen receptor (Homo sapiens) (P10275 whole entry, looked up): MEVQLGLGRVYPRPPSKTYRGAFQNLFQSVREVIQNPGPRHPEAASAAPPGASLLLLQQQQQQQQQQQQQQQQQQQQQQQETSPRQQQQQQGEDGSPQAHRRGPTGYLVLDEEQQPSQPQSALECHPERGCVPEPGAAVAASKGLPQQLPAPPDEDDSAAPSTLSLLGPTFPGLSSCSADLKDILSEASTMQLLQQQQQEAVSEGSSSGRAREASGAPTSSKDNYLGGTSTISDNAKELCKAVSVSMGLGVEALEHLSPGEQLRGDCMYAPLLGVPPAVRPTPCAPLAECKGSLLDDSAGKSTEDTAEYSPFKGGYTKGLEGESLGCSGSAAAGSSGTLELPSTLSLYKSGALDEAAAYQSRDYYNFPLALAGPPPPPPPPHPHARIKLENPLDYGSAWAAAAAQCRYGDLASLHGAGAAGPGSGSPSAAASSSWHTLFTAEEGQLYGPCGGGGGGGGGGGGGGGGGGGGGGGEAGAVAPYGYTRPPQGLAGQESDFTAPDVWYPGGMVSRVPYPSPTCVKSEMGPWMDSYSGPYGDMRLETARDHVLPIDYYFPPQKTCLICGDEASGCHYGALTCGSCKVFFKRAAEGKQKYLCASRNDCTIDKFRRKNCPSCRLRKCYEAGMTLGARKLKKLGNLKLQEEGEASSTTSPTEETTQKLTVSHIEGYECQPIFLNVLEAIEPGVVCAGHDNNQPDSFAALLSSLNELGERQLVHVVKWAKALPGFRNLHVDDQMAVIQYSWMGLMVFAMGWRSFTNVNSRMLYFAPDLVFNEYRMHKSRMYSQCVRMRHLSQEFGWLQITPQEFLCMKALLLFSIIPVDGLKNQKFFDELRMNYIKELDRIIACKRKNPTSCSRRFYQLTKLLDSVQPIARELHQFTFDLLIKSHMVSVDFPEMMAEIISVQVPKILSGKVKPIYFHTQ
Chain of Glucocorticoid receptor (Homo sapiens) (P04150 whole entry, looked up): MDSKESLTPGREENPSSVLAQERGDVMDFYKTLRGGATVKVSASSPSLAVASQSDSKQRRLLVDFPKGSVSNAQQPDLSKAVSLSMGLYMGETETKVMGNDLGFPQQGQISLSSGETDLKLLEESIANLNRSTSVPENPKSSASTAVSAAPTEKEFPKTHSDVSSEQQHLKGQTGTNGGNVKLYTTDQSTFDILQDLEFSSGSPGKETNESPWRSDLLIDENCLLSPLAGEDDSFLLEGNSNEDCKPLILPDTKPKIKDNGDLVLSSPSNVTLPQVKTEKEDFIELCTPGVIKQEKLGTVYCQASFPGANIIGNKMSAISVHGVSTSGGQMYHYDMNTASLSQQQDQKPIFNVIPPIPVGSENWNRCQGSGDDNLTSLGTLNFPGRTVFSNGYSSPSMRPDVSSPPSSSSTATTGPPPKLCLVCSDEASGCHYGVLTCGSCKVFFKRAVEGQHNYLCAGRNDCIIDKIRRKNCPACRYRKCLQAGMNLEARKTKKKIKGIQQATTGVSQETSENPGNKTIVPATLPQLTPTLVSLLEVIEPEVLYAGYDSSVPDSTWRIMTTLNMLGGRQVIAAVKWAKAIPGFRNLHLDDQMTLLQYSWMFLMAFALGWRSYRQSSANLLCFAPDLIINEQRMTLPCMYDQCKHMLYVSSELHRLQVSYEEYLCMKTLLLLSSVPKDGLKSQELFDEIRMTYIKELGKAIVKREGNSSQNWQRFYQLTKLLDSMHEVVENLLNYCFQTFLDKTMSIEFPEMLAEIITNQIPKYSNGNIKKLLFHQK

Row | SMILES | outcome [1] | outcome [2] | outcome [3] | outcome [4] | outcome [5] | outcome [6] | outcome [7] | outcome [8] | Potency [9] | Potency [10] | Potency [11] | Potency [12] | outcome [13] | outcome [14] | outcome [15] | Potency [16] | outcome [17] | outcome [18] | Potency [19]
1 | Cc1ccc(N)cc1 | inactive | inactive | inactive | inactive | inactive | inactive | inactive | inactive | inactive | inactive | inactive | inactive | inactive | inactive | – | – | – | – | –
2 | N#CN=C(N)N | inactive | inactive | inactive | inactive | inactive | inactive | inactive | inactive | inactive | inactive | inactive | inactive | inactive | inactive | – | – | – | – | –
3 | FC(F)(F)c1ccc(Cl)cc1 | inactive | inactive | inactive | inactive | inactive | inactive | inactive | inactive | – | inactive | inactive | inactive | inactive | inactive | inactive | inactive | – | – | –
4 | O=P1(NCCCl)OCCCN1CCCl (stereo not drawn) | inactive | inactive | inactive | inactive | inactive | inactive | inactive | inactive | – | inactive | inactive | inactive | inactive | – | inactive | inactive | – | – | –
5 | COC(=O)Nc1cccc(OC(=O)Nc2cccc(C)c2)c1 | inactive | inactive | inactive | inactive | inactive | inactive | inactive | inactive | inactive | inactive | inactive | inactive | inactive | inactive | inactive | inactive | – | – | –
6 | Cc1cccc(N)c1 | inactive | inactive | inactive | inactive | inactive | inactive | inactive | inactive | – | inactive | inactive | inactive | inactive | inactive | – | – | – | – | –
7 | CCCCCCCCCCCCCCCCCC(=O)O | inactive | inactive | inactive | inactive | inactive | inactive | inactive | inactive | inactive | inactive | 60.7 µM (active) and inactive | inactive | inactive | inactive | – | – | – | – | –
8 | ClCCOCCCl | inactive | inactive | inactive | inactive | inactive | inactive | inactive | inactive | inactive | inactive | inactive | inactive | inactive | – | inactive | inactive | – | – | –
9 | Cc1cccc(C)c1N | inactive | inactive | inactive | inactive | inactive | inactive | inactive | inactive | inactive | inactive | inactive | inactive | inactive | inactive | inactive | inactive | – | – | –
10 | CNCC(O)c1ccc(O)cc1 (stereo not drawn) | inactive | inactive | inactive | inactive | inactive | inactive | inactive | inactive | inactive | inactive | inactive | inactive | inactive | – | inactive | inactive | – | – | –
11 | O=C(O)c1cc(Oc2ccc(C(F)(F)F)cc2Cl)ccc1[N+](=O)[O-] | inactive | inactive | inactive | inactive | inactive | inactive | inactive | inactive | – | inactive | inactive | inactive | inactive | inactive | inactive | inactive | – | – | –
12 | CCCOC(=O)c1ccccc1C(=O)OCCC | inactive | inactive | inactive | inactive | inactive | inactive | inactive | inactive | – | inactive | – | inactive | inactive | inactive | – | – | – | – | –
13 | CC(C)CCCCCCOC(=O)c1ccccc1C(=O)OCCCCCCC(C)C | inactive | inactive | inactive | inactive | inactive | inactive | inactive | inactive | inactive | inactive | inactive | inactive | inactive | inactive | inactive | inactive | inactive | inactive | inactive
14 | OCc1ccco1 | inactive | inactive | inactive | inactive | inactive | inactive | inactive | inactive | inactive | inactive | inactive | inactive | inactive | – | – | – | – | – | –
15 | CC(=O)C1CCOC1=O (stereo not drawn) | inactive | inactive | inactive | inactive | inactive | inactive | inactive | inactive | inactive | inactive | – | inactive | inactive | inactive | inactive | inactive | – | – | –
16 | O=C(O)C1C(C(=O)O)C2(Cl)C(Cl)=C(Cl)C1(Cl)C2(Cl)Cl (stereo not drawn) | inactive | inactive | inactive | inactive | inactive | inactive | inactive | inactive | inactive | inactive | inactive | inactive | inactive | inactive | inactive | inactive | – | – | –
17 | ClC(Cl)c1ccccc1 | inactive | inactive | inactive | inactive | inactive | inactive | inactive | inactive | – | inactive | inactive | inactive | inactive | – | inactive | inactive | – | – | –
18 | Cc1cc(O)ccc1Cl | inactive | inactive | inactive | inactive | inactive | inactive | inactive | inactive | – | inactive | inactive | inactive | inactive | inactive | inactive | inactive | – | – | –
19 | C=CC(=O)OCC(CC)CCCC (stereo not drawn) | inactive | inactive | inactive | inactive | inactive | inactive | inactive | inactive | inactive | – | – | – | inactive | – | inactive | inactive | – | – | –
20 | [N-]=[N+]=CC(=O)OC[C@H](N)C(=O)O | inactive | inactive | inactive | inactive | inactive | inactive | inactive | inactive | – | inactive | inactive | inactive | inactive | – | – | – | – | – | –
21 | O=S(=O)(O)OOS(=O)(=O)O | inactive | inactive | inactive | inactive | inactive | inactive | inactive | inactive | inactive | inactive | inactive | inactive | inactive | – | – | – | – | – | –
22 | O=C/C=C/c1ccccc1 | inactive | inactive | inactive | inactive | inactive | inactive | inactive | inactive | – | inactive | inactive | inactive | inactive | – | inactive | inactive | – | – | –
23 | C=CC#N | inactive | inactive | inactive | inactive | inactive | inactive | inactive | inactive | – | inactive | inactive | inactive | inactive | – | inactive | inactive | – | – | –
24 | CC(=O)/C=C/c1ccccc1 | inactive | inactive | inactive | inactive | inactive | inactive | inactive | inactive | – | inactive | inactive | inactive | inactive | – | inactive | inactive | – | – | –
25 | O=[N+]([O-])c1cc([As](=O)(O)O)ccc1O | inactive | inactive | inactive | inactive | inactive | inactive | inactive | inactive | inactive | inactive | inactive | inactive | inactive | inactive | inactive | inactive | – | – | –
26 | Cl[C@H]1OCCO[C@@H]1Cl | inactive | inactive | inactive | inactive | inactive | inactive | inactive | inactive | inactive | inactive | inactive | inactive | inactive | – | inactive | – | – | – | –
27 | COc1nc(NC(C)C)nc(NC(C)C)n1 | inactive | inactive | inactive | inactive | inactive | inactive | inactive | inactive | – | inactive | inactive | inactive | inactive | inactive | inactive | inactive | – | – | –
28 | CNC(=O)O/N=C/C(C)(C)S(C)=O (stereo not drawn) | inactive | inactive | inactive | inactive | inactive | inactive | inactive | inactive | inactive | inactive | inactive | inactive | inactive | – | inactive | inactive | – | – | –
29 | Cc1ccccc1N | inactive | inactive | inactive | inactive | inactive | inactive | inactive | inactive | inactive | inactive | inactive | inactive | inactive | – | – | – | – | – | –
30 | Cc1cccc(N)c1C | inactive | inactive | inactive | inactive | inactive | inactive | inactive | inactive | inactive | inactive | inactive | inactive | inactive | inactive | inactive | inactive | – | – | –
